Assay results from PubChem BioAssay (NCI).
About 79,000 compounds went through this panel and 15% of them were active in at least one assay; those are over-represented in the sample as a whole. Rule as the data show it: active = growth inhibition above about 70%; inactive = the rest.

What was measured:
[1] = NCI Yeast Anticancer Drug Screen. Data for the rad50 strain (AID 155);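 also: 0% = growth of vehicle-only cultures of the same strain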; conditions: S. cerevisiae rad50 strain growth inhibition; at 50.0 µM; active compounds read high
Method in brief: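 Growth of the mutant yeast was measured after compound exposure and referenced to vehicle-treated cultures.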

[2] = NCI Yeast Anticancer Drug Screen. Data for the mec2-1 strain (AID 157); conditions: S. cerevisiae mec2-1 strain, at 50.0 µM, active compounds read high
Method in brief: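 Cells of the genetically defined mec2-1 yeast strain are incubated with test compound. Inhibition of growth is calculated against vehicle-treated controls.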

[3] = NCI Yeast Anticancer Drug Screen. Data for the sgs1 mgt1 strain (AID 161);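 also: 0% = growth of cultures given vehicle only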; conditions: S. cerevisiae sgs1 mgt1 strain, at 50.0 µM, active compounds read high
Method in brief: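 Read-out: growth inhibition vs vehicle controls. Cells: mutant yeast strain deficient in DNA damage repair.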

[4] = NCI Yeast Anticancer Drug Screen. Data for the cln2 rad14 strain (AID 165);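 also: 0% = growth equal to vehicle treated cultures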; conditions: S. cerevisiae cln2 rad14 strain, at 50.0 µM, active compounds read high
Method in brief: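 The screen exposed genetically defined yeast (cln2 rad14) to test compounds and scored growth inhibition relative to vehicle-treated controls.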

[5] = NCI Yeast Anticancer Drug Screen. Data for the bub3 strain (AID 167); conditions: S. cerevisiae bub3 mutant strain, at 50.0 µM, active compounds read high
Method in brief: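 Whole-cell yeast assay. The mutant strain was incubated with compounds, and growth inhibition was determined by comparison with vehicle-treated cells.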

[6] = NCI Yeast Anticancer Drug Screen. Data for the mlh1 rad18 strain (AID 175); conditions: S. cerevisiae mlh1 rad18 strain growth inhibition; at 50.0 µM; active compounds read high
Method in brief: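 Compound-treated yeast growth, normalised to vehicle controls. Strain bears defined DNA repair mutations.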

Measured: growth inhibition

C=C[C@@H]1C(CO)=CCC2[C@H]1CCC1C(C)(C)C(=O)CC[C@]21C (stereo partly specified)
inactive: [1] -7.95% | [2] -13.4% | [3] -5.7% | [4] 2.7% | [5] 0.05% | [6] -47.1%

C(=N\c1nc2ccccc2s1)/c1cccs1
inactive: [1] -15.7% | [2] -34% | [3] -14.8% | [4] -5.95% | [5] 3.45% | [6] -19.4%

CCC(C)(S)CN (stereo unspecified)
inactive: [1] -1.55% | [2] -2.55% | [3] -7.35% | [4] -37.5% | [5] -11.4% | [6] -1.55%

O=C(O)c1ccc(F)cc1F
inactive: [1] 6.25% | [2] -15.9% | [3] 11.3% | [4] -32.7% | [5] -3.75% | [6] 2.85%

O=C1C2(CCCC13OC3c1ccccc1)OC2c1ccccc1 (stereo unspecified)
inactive: [1] -20.9% | [2] -11.1% | [3] -5.15% | [4] -14.4% | [5] 23.3% | [6] -3.6%

CCCCCCCC(=O)N1CCCC(C)C1 (stereo unspecified)
inactive: [1] -7.8% | [2] -25.8% | [3] 9.3% | [4] -5.75% | [5] -35.3% | [6] -3.9%

CCCCCP(=O)(CCC(C)C)CC(C)C (stereo unspecified)
inactive: [1] 8.95% | [2] 7.3% | [3] 20.7% | [4] 28.9% | [5] -10.6% | [6] -6.6%

C=CC[N+]12CC=C3COC(=O)C(C)(O)C(C)(O)C(C)C(=O)OC(CC1)C32 (stereo unspecified)
inactive: [1] 0.4% | [2] -0.2% | [3] 0.4% | [4] -25.9% | [5] -3.55% | [6] -5.65%

CCOC(=O)C(CCSC)(CCSC)C(=O)OCC
inactive: [1] -41.4% | [2] -56.7% | [3] -31.7% | [4] 11.8% | [5] 20.4% | [6] -13.1%

CC1=Nc2nc3ccccc3n2C(C)(C)C1
inactive: [1] 14.6% | [2] 18.8% | [3] 11.6% | [4] -3.95% | [5] -0.2% | [6] -34.1%

Cn1cnc(CC(=O)O)c1
inactive: [1] 4.85% | [2] -6.6% | [3] -12.5% | [4] 5.25% | [5] 11% | [6] -0.05%

N#C/C(=C\c1ccccc1)c1cccc(Br)c1
inactive: [1] 3.9% | [2] -6.1% | [3] 17.4% | [4] -22.9% | [5] 48.1% | [6] -1%

CC(=O)OC1CCC2(C)C(=CCC3C2CCC2(C)C3CC(Br)C2(O)C(C)=O)C1 (stereo unspecified)
inactive: [1] 41.9% | [2] 24.1% | [3] 15% | [4] 17.7% | [5] 4.1% | [6] 30.4%

Cc1ccc(F)c(N)c1
inactive: [1] 26.8% | [2] -17.2% | [3] 24.1% | [4] 5.8% | [5] 5.75% | [6] 27.9%

COc1c2c(cc3c1C(=O)Cc1ccc4c(c1CN(C)CC3)OCO4)OCO2
inactive: [1] 7.15% | [2] -3.4% | [3] -1.15% | [4] 24.4% | [5] 8.95% | [6] 7.25%

CCCC(=O)Oc1ccc(Br)cc1
inactive: [1] 6.6% | [2] -22.4% | [3] -5.25% | [4] 12.8% | [5] -17.9% | [6] 20.9%

CCC(N)CS(=O)(=O)O (stereo unspecified)
inactive: [1] -33.7% | [2] -19.6% | [3] -9.9% | [4] -61% | [5] -26.8% | [6] -45.1%

CN(C)C(=O)NNC(=O)N(C)C
inactive: [1] 1.75% | [2] 20.5% | [3] 12.8% | [4] -22.5% | [5] 6.85% | [6] -0.7%

CCCCCCCCCC(=O)N/N=C/c1c[nH]c2ccccc12
inactive: [1] 0.95% | [2] 28.4% | [3] 20.7% | [4] -8.75% | [5] 29.1% | [6] 21.9%

C/C=N\C(N)=S
inactive: [1] 1.45% | [2] -1.3% | [3] 4.8% | [4] 9.05% | [5] 9.8% | [6] 1%

CN(C)c1ccc(C=C2/C(=N\O)c3ccccc3/C2=N/O)cc1
inactive: [1] -1.5% | [2] 38.1% | [3] 39% | [4] -8.2% | [5] 34.2% | [6] 48.1%
